Assay results from PubChem BioAssay AID1159580 (chemical genetic matrix, 2015).
About 2,000 (36%) of roughly 5,500 compounds were called active. Roughly 18% stayed inconclusive and do not appear here. No stated cut-off is given here; in the data, active means normalized growth mostly below about 0.91 (no sharp cut-off); inconclusive means no clear call, values can overlap the other calls; inactive means mostly above about 0.92. Some of the results follow.

Experiment: chemical genetic growth profiling, strain panel (AID 1159580);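 further: tested at 20 µM; growth read once vehicle control cultures reached saturation at 30 °C; 1 = growth at the plate median or of vehicle wells; lower values mean less growth of the strain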
Details: S. cerevisiae deletion strains, growth OD

Measured: normalized growth

COc1cc(S(C)=O)ccc1-c1nc2ncccc2[nH]1 (stereo not drawn)
inactive: locus YAL013W, strain DEP1, active compounds read low 1.01 | locus YAL021C, strain ccr4, active compounds read low 0.936 | locus YAL026C, strain drs2, active compounds read low 0.994 | locus YAL030W, strain snc1, active compounds read low 0.976 | locus YBL061C, strain skt5, active compounds read low 0.984 | locus YBR009C, strain hhf1, active compounds read low 0.956 | locus YBR021W, strain FUR4, active compounds read low 0.994 | locus YBR023C, strain chs3, active compounds read low 0.98 | locus YBR171W, strain sec66, active compounds read low 0.977 | locus YBR229C, strain ROT2, active compounds read low 1.01 | locus YBR231C, strain swc5, active compounds read low 1.01 | locus YBR279W, strain paf1, active compounds read low 0.981 | locus YCL011C, strain gbp2, active compounds read low 0.969 | locus YCL016C, strain dcc1, active compounds read low 0.959 | locus YCL029C, strain bik1, active compounds read low 0.985 | locus YCL061C, strain MRC1, active compounds read low 0.984 | locus YCL069W, strain vba3, active compounds read low 0.967 | locus YCR088W, strain abp1, active compounds read low 0.981 | locus YDL005C, strain med2, active compounds read low 0.966 | locus YDL035C, strain GPR1, active compounds read low 1 | locus YDL040C, strain nat1, active compounds read low 0.969 | locus YDL074C, strain BRE1, active compounds read low 1.04 | locus YDL101C, strain DUN1, active compounds read low 0.994 | locus YDL134C, strain PPH21, active compounds read low 1.01 | locus YDL185W, strain tfp1, active compounds read low 0.98 | locus YDL192W, strain arf1, active compounds read low 0.985 | locus YDR001C, strain nth1, active compounds read low 0.963 | locus YDR069C, strain doa4, active compounds read low 0.958 | locus YDR101C, strain arx1, active compounds read low 0.999 | locus YDR137W, strain rgp1, active compounds read low 0.973 | locus YDR150W, strain NUM1, active compounds read low 0.979 | locus YDR159W, strain sac3, active compounds read low 0.96 | locus YDR162C, strain NBP2, active compounds read low 1 | locus YDR195W, strain ref2 0.935 | locus YDR297W, strain sur2, active compounds read low 0.974 | locus YDR318W, strain mcm21, active compounds read low 0.997 | locus YDR334W, strain swr1, active compounds read low 0.97 | locus YDR335W, strain msn5, active compounds read low 0.96 | locus YDR388W, active compounds read low 0.996 | locus YDR392W, strain spt3, active compounds read low 0.848 | locus YDR502C, strain sam2, active compounds read low 0.984 | locus YEL003W, strain gim4, active compounds read low 0.98 | locus YEL037C, strain rad23, active compounds read low 0.975 | locus YEL061C, strain CIN8 (second series), active compounds read low 0.972 | locus YEL061C, strain CIN8, active compounds read low 1 | locus YER015W, strain faa2, active compounds read low 0.982 | locus YER016W, strain bim1, active compounds read low 0.978 | locus YER110C, active compounds read low 0.992 | locus YER111C, strain swi4, active compounds read low 0.972 | locus YER155C, strain BEM2 (second series), active compounds read low 0.994 | locus YER155C, strain BEM2, active compounds read low 0.978 | locus YER167W, strain BCK2, active compounds read low 1.01 | locus YFR010W, strain ubp6, active compounds read low 0.974 | locus YGL078C, strain dbp3, active compounds read low 0.993 | locus YGL086W, strain mad1, active compounds read low 0.995 | locus YGL167C, strain pmr1, active compounds read low 0.941 | locus YGL173C, strain kem1, active compounds read low 0.99 | locus YGL227W, strain vid30, active compounds read low 0.982 | locus YGL240W, strain doc1, active compounds read low 0.999 | locus YGL248W, strain PDE1, active compounds read low 0.995 | locus YGL253W, strain hxk2, active compounds read low 0.987 | locus YGR078C, strain PAC10, active compounds read low 1.02 | locus YGR135W, strain pre9, active compounds read low 0.983 | locus YGR229C, strain SMI1, active compounds read low 1.02 | locus YGR252W, strain gcn5, active compounds read low 1.01 | locus YHR013C, strain ard1, active compounds read low 0.929 | locus YHR027C, strain rpn1, active compounds read low 0.97 | locus YHR030C, strain SLT2, active compounds read low 0.984 | locus YHR079C, strain IRE1 (second series), active compounds read low 0.997 | locus YHR094C, strain hxt1, active compounds read low 0.99 | locus YHR129C, strain ARP1, active compounds read low 1 | locus YHR142W, strain chs7, active compounds read low 0.943 | locus YHR200W, strain rpn10, active compounds read low 0.991 | locus YIL066C, strain RNR3, active compounds read low 0.995 | locus YIL073C, strain SPO22, active compounds read low 0.943 | locus YIL125W, strain kgd1, active compounds read low 0.999 | locus YIR030C, strain dcg1, active compounds read low 0.988 | locus YJL092W, strain hpr5, active compounds read low 0.98 | locus YJL095W, strain BCK1 (second series), active compounds read low 0.972 | locus YJL095W, strain BCK1, active compounds read low 1.03 | locus YJL115W, strain asf1, active compounds read low 0.972 | locus YJL129C, strain trk1, active compounds read low 0.966 | locus YJL134W, strain LCB3, active compounds read low 1.01 | locus YJL154C, strain vps35, active compounds read low 0.972 | locus YJL164C, strain tpk1, active compounds read low 0.941 | locus YJL166W, strain qcr8, active compounds read low 0.984 | locus YJL168C, strain set2, active compounds read low 1 | locus YJL187C, strain SWE1 (second series), active compounds read low 0.989
